Screening results: PubChem, National Center for Advancing Translational Sciences (NCATS)
This is a sample that favours compounds with a hit; in the whole collection about 8.7% have one here.
AMA1-RON2 inh = inhibitors of Plasmodium falciparum AMA1-RON2 interaction. AlphaScreen AMA1-biotinylated RON2 peptide binding. Potency, µM (doses to about 58.2 µM), inactives show top-dose activity change, negative = inhibition, most hits filed as inhibitors. 0.2% of 360,000 active;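 further: 0% = vehicle wells and -100% = peptide control; nearly all actives have a fitted effect of over 45% in size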
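AMA1 (3D7) with his tag at 25 nM final met compounds first, then biotinylated RON2 peptide at 25 nM; detection used donor plus acceptor beads, 10 µg/mL apiece, read by AlphaScreen after 30 min at room temperature.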
Vaccinia mCherry = vaccinia inhibition (mCherry reporter). Vaccinia virus mCherry reporter infection, fluorescence. 0.63% of 310,000 active. Potency, µM (doses to about 36.5 µM), for inactives: at the top dose activity change, negative = inhibition, most hits filed as inhibitors; calls by dose curve; tested in A549 cells; further: nearly all actives have a fitted effect of over 35% in size
Pf growth 48h = P. falciparum growth inhibition at 48 hours (one generation); P. falciparum luciferase growth in erythrocytes, 48 h; Potency, µM (highest dose often 28.7 µM), without a hit: at the highest dose activity change, negative = inhibition, hits mostly inhibitors; 5.9% of 310,000 active; AID 504832
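Cell-based growth assay: transgenic P. falciparum expressing firefly luciferase, cultured in red cells within RPMI 1640 containing 0.5% w/v Albumax, 24 mM bicarbonate and gentamycin. A drop in luciferase activity indicates inhibition.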
VACV Venus inh = inhibitors of vaccinia virus (Venus reporter). Vaccinia virus Venus reporter expression, fluorescence. Potency, µM (titrated, usually from 36.5 µM), for the others: at the highest dose activity change, negative = inhibition, usual class: inhibitors. 0.46% of 330,000 active; calls by dose curve; tested in A549 cells; further: nearly all actives have a fitted effect of over 30% in size
Pf growth 96h = P. falciparum growth inhibition at 96 hour, primary screen for plastid delayed-death inhibitors; P. falciparum luciferase reporter growth, 96 h; Potency, µM (top dose mostly 28.7 µM), inactives show at the highest dose activity change, negative = inhibition, most hits filed as inhibitors; 6.9% of 320,000 active; AID 504834
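Plates of compound plus infected erythrocytes (2% hematocrit, 0.05% parasitemia final) incubate 96 hours, 37 C, 5% CO2. Detection reagent added; reduced luminescence from the parasites' luciferase reporter flags inhibition.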
Active calls of the source: *; i = inactive; u = inconclusive; x = no result shown; [ ] = another dose, or the depositor's remark. Unless noted, the call rests on the fitted dose curve; in most records, active means well fitted curve in the direction sought with a large enough effect; inconclusive means small, poorly fitted or top-dose-only effect, or another doubt; inactive means no such curve, though single readings can be large; an effect the other way counts as inactive or inconclusive. Unless noted, on the % scale 0 is the no-effect control and ±100 the full control effect; potency means the concentration at half of the fitted maximal effect.

SMILES	AMA1-RON2 inh	Vaccinia mCherry	Pf growth 48h	VACV Venus inh	Pf growth 96h
CC(C)N(C)Cc1cn(C)nc1-c1ccc(Oc2ccccc2)cc1	6%	-12%	-8%	-11%	5.2µM*
O=C(NC1CCCCCC1)C1c2ccccc2C(=O)N1Cc1ccco1 (stereo not drawn)	-2%	x	0%	x	1µM*
O=C(CC1C(=O)NCCN1Cc1ccc(-c2ccccc2)cc1)NCCCn1cccn1 (stereo not drawn)	2%	x	-8%	x	-8%
N=c1n(CCN2CCCCC2)c2ccccc2n1CC(=O)c1ccc(Cl)c(Cl)c1	-2%	-8%	1.5µM*	-8%	2.6µM*
NNC(=O)CNC(c1ccccc1)c1cc(Br)ccc1NC(=O)c1ccccc1Br (stereo not drawn)	59%	-24%	8.3µM*	-11%	78%
O=C(NC1CCCCCC1)C1c2ccccc2C(=O)N1Cc1cccs1 (stereo not drawn)	13%	-13%	-35%	-9%	29%
COc1cc(OC)c(OC)cc1/C=C1\CC(C)C/C(=C\c2cc(OC)c(OC)cc2OC)C1=O (stereo not drawn)	32µM*	x	4.7µM*	x	u
Cc1ccc(S(=O)(=O)N2CCN(c3cc(-c4cccs4)nc4ccccc34)CC2)cc1	x	-10%	x	-13%	x
Oc1c(Br)cc(Br)cc1/C=N/NC(=S)N[C@H]1CC2C=CC1C2 (stereo partly drawn)	-17%	-14%[7.34 µM]	u	-11%[7.34 µM]	u
O=c1cc(O)c(-c2ccc(Cl)cc2)c(Cl)[nH]1	-3%	x	13µM*	x	0%
CC(=O)c1sc(NC(=O)COc2ccccc2)nc1C	9%	-6%	i	-4%	39%
O=C(CN1C(=O)C2CCCCC2C1=O)Nc1nc(-c2ccccn2)cs1 (stereo not drawn)	5%	u	x	u	u
CN1C(=O)C2CCCCN2c2ccc(C(=O)NCc3ccccc3Br)cc21 (stereo not drawn)	x	-7%	x	14%	x
COCCNC(=O)c1c[nH]c2ccc(S(=O)(=O)N3CCC4(CC3)OCCO4)cc2c1=O	24%	-1%	9%	-3%	80%
CC(NC(=O)CC12CC3CC(CC(C3)C1)C2)C(=O)O (stereo not drawn)	-1%	0%	7%	-10%	9.3µM*
CCOc1cc(C)c(-c2onc(C(F)(F)F)c2-c2csc(C)n2)c(O)c1	1%	x	1.7µM*	x	1.9µM*
Cc1cccc(C(=O)N2CCC(Cc3ccccc3)CC2)c1[N+](=O)[O-]	-6%	-17%	-1%	-12%	0.93µM*
Cc1ccc(-n2c(SCC(=O)Nc3ccc4c(c3)OCO4)nc3c([nH]c4ccccc43)c2=O)cc1	x	-14%	x	-18%	x
C[C@@H](C(=O)Nc1ccc2ccccc2c1)[C@H]1C[C@]1(C)[C@H](NS(=O)(=O)c1ccc(-c2ccccc2)cc1)c1ccccc1	-4%	i	12µM*	-5%	8.3µM*
CCCN1CCN(CCCNC(=O)c2cc3c(=O)oc4ccc(C)cc4c3s2)CC1	-6%	x	13%	x	u
COc1cccc(NC(=O)c2cc(CN3CCOCC3)on2)c1	x	-2%	x	-12%	x
CCN(CC)CCN(C)c1ccc(/C=C/c2ccnc3ccccc23)cc1	x	-10%	x	-12%	x
O=C(CSc1oc(-c2ccco2)nc1S(=O)(=O)c1ccc(Cl)cc1)c1ccc(Cl)cc1	x	-9%	x	-5%	x
COC(=O)Cn1c(=N)n(CCN2CCCCC2)c2ccccc21	3%	x	9%	-34%	12%
NNC(=O)CN1C(=O)Nc2ccc(Br)cc2C1c1ccccc1 (stereo not drawn)	1%	-18%	u	-1%	73%
SMILES	AMA1-RON2 inh	Vaccinia mCherry	Pf growth 48h	VACV Venus inh	Pf growth 96h
O=C(c1cccc(C(F)(F)F)c1)C1CCCN(Cc2ccccc2O)C1 (stereo not drawn)	4%	-5%	u	1%	8.3µM*
CCCc1cc(C(=O)Nc2c(C)n(C)n(-c3ccccc3)c2=O)no1	1%	i	x	-7%	9.3µM*
O=C(CSCc1ccccc1)N1CCN(S(=O)(=O)c2cccc(F)c2)CC1	-2%	-18%	9%	-11%	12%
O=C(N/N=C\c1c(O)ccc2ccccc12)c1cncc(Br)c1	85%	u	2.9µM*	-21%	2.3µM*
COc1ccc(CCn2c(C3CCCCC3)nc3c(c(=O)c4ccccc4n3C)c2=O)cc1	2%	x	u	x	u
CCCNC(=O)c1cc2nc(-c3ccc(Br)cc3)cc(C(F)(F)F)n2n1	x	-10%	x	-15%	x
CN(C)C1C(=O)C(C(N)=O)C(=O)C2(O)C(=O)C3C(=O)c4c(O)cccc4C(C)(O)C3C(O)C12 (stereo not drawn)	x	x	9.5µM*	x	3µM*
COc1cc(O)cc2c1C(=O)OC(C)CCCC(=O)CCC/C=C\2 (stereo not drawn)	2%	-15%	23%	-3%	3%
COc1cccc(CSc2nc3cc4c(cc3cc2C)OCCO4)c1	-1%[11.6 µM]	u	-8%	-27%	5.9µM*
Cc1c(C(=O)N2CCCC2)sc2ncnc(NCCN(C)C)c12	x	i	x	-19%	x
Cc1cc(C)n(-c2nc3ccccc3c(=O)n2OCC(=O)N(C)C)n1	-3%	x	u	-5%	2%
CC1Cc2ccccc2N1C(=O)CSc1nc(-c2ccccc2)cs1 (stereo not drawn)	5%	x	u	x	10µM*
COc1ccc(CCNC(=O)CCNC(=O)c2ccccc2Cl)cc1	-10%	-14%	-1%	-10%	3%
O=C(O[C@H]1[C@H](Cc2ccccc2)NS(=O)(=O)[C@H]2C[C@@H]3C=C[C@]12O3)c1ccccc1Br	x	-13%	x	-6%	x
CN(C(=S)NC(=O)c1ccc(F)cc1)C1CCCCC1	92%	x	u	x	u
CCOC(=O)c1sc2nc(NC(=O)COc3ccccc3)sc2c1C	13%	-18%	x	-6%	1.7µM*
C=CC1CN2CCC1CC2C(OC(=O)OCC)c1ccnc2ccc(OC)cc12 (stereo not drawn)	x	x	1.7µM*	x	0.76µM*
Clc1ccc(CC[C@H](Cn2ccnc2)Sc2c(Cl)cccc2Cl)cc1	x	x	5.7µM*	x	2µM*
CCOC(=O)CN(C(=O)COc1nc(-c2ccccc2)cc(C)c1C#N)c1cccc(OC)c1	-8%	x	7.4µM*	x	12µM*
CN(C)c1ccc(C(=O)NCc2ccc3c(c2)CCN3C(=O)c2ccccc2)cc1	x	-8%	x	-7%	x
CCn1c(SCc2ccc([N+](=O)[O-])cc2)nnc1C(C)NC(=O)c1ccc(C)cc1 (stereo not drawn)	3%	-11%	-9%	-26%	10µM*
Cc1ccc2oc(=O)c3cc(C(=O)NCCCN4CCCC(C)C4)sc3c2c1 (stereo not drawn)	7%	x	4.1µM*	x	21%
CCCn1c2ccccc2c2cnn(CC(=O)NCCCN3CCCC(C)C3)c(=O)c21 (stereo not drawn)	2%	i	-13%	-22%	15µM*
CCn1c(=O)c(C(=O)NCc2ccccn2)c(O)c2ccccc21	18%	x	-16%	u	12µM*
O=C(N/N=C/c1c(O)ccc2ccccc12)c1ccc[n+](CCO)c1	u	-27%	9.3µM*	8%	5.2µM*
Cc1cc(=O)[nH]c(SCC(=O)c2ccc(F)c(C)c2)n1	1%	-14%	u	2%	0.26µM*
